{
  "source": "PubChem BioAssay (NCATS)",
  "note": "Inconclusive results are not listed. Calls of active or inactive are those of the source. Unless noted, calls come from the whole dose curve.",
  "data": [
    {"biological_target": "Cytochrome P450 3A4 (Homo sapiens) (UniProt P08684)", "sequence (P08684 whole entry, looked up)": "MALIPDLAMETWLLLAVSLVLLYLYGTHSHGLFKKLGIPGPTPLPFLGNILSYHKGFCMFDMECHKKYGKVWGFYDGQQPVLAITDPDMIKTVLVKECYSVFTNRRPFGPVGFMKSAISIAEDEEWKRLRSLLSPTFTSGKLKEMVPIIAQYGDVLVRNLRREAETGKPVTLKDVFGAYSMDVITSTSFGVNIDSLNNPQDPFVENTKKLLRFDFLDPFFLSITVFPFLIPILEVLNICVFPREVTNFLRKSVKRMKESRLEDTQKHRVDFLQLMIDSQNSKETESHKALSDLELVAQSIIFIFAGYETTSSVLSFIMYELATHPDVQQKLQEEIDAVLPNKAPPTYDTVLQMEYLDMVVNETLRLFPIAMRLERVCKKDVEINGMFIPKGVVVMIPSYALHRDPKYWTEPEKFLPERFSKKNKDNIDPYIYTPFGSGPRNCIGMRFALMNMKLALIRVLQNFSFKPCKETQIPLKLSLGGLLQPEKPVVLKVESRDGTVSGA", "experiment": "qHTS Assay for Activators of Cytochrome P450 3A4 (AID 885; active = well fitted activation curve with a large enough effect; note: nearly all actives have a fitted effect of over 65% in size)", "conditions": "recombinant CYP3A4, Luciferin-PPXE luminescence, 60 min; series mostly up to 57.1 µM; activity change, positive = activation: at the top concentration", "summary_of_the_method": "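Human CYP3A4 (20 nM) with Luciferin-PPXE at 25 uM (its KM) in 200 mM KPO4; 10 min compound preincubation, then NADPH regeneration and 60 min reaction at RT. Luciferin read by luminescence; normalized to 57 uM ketoconazole full inhibition.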", "values": [
      {"compound": "Cc1ccc(N)cc1[N+](=O)[O-]", "activity change, positive = activation": "-35.3% (inactive)"},
      {"compound": "C=CCn1c(=O)n(CC=C)c(=O)n(CC=C)c1=O", "activity change, positive = activation": "-73.1% (inactive)"},
      {"compound": "c1ccc2c(c1)ccc1ncccc12", "activity change, positive = activation": "-31.2% (inactive)"},
      {"compound": "O=C1c2c(O)ccc([N+](=O)[O-])c2C(=O)c2c([N+](=O)[O-])ccc(O)c21", "activity change, positive = activation": "-97.9% (inactive)"},
      {"compound": "COc1ccc(C)cc1N", "activity change, positive = activation": "-51% (inactive)"}
    ]},
    {"biological_target": "Peroxisome proliferator-activated receptor delta (Homo sapiens) (UniProt Q03181)", "sequence (Q03181 whole entry, looked up)": "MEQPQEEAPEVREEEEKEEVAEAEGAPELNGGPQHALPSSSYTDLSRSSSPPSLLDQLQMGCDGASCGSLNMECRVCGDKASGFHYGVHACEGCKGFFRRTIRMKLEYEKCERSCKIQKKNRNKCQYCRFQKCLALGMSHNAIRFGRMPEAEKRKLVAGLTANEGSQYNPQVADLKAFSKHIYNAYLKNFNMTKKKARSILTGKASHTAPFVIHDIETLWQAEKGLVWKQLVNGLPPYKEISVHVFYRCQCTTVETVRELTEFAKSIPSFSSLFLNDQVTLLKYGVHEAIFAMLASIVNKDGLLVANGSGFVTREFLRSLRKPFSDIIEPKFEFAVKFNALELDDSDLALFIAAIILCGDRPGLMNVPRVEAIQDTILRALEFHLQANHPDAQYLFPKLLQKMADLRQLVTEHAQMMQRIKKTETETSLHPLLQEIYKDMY", "experiment": "qHTS assay for small molecule agonists of peroxisome proliferator-activated receptor delta signaling (AID 588534);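 note: 0% = DMSO basal wells and 100% = positive control agonist at 10 µM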", "conditions": "HEK293T PPARdelta-UAS-bla, beta-lactamase ratio, 18 h; series mostly up to 76.7 µM; activation: at the top concentration", "summary_of_the_method": "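Reporter cells were plated and held 5 hrs at 37 C before compounds were added. After 18 hrs at 37 C, CCF4 dye was loaded for 2 hrs at RT and fluorescence measured.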", "values": [
      {"compound": "O=C(Nc1ccccc1)c1ccccc1O", "activation": "-2.43% (inactive)"},
      {"compound": "CC(CCl)OC(C)CCl", "note": "(stereo not given)", "activation": "-2.31% (inactive)"},
      {"compound": "OCC(CBr)(CBr)CBr", "activation": "-1.4% (inactive)"},
      {"compound": "Cc1ccc(N)cc1[N+](=O)[O-]", "activation": "-6.49% (inactive)"},
      {"compound": "c1c[nH]cn1", "activation": "-3.17% (inactive)"},
      {"compound": "Cc1ccc(N)c([N+](=O)[O-])c1", "outcome": "inactive"},
      {"compound": "C=CCn1c(=O)n(CC=C)c(=O)n(CC=C)c1=O", "activation": "1.38% (inactive)"},
      {"compound": "c1ccc2c(c1)ccc1ncccc12", "activation": "2.37% (inactive)"},
      {"compound": "COc1ccc(N=[N+]([O-])c2ccc(OC)cc2)cc1", "activation": "8.39% (inactive)"},
      {"compound": "O=C1c2c(O)ccc([N+](=O)[O-])c2C(=O)c2c([N+](=O)[O-])ccc(O)c21", "activation": "-13.9% (inactive)"},
      {"compound": "O=C1OC(=O)c2c(Br)c(Br)c(Br)c(Br)c21", "outcome": "inactive"},
      {"compound": "COc1ccc(C)cc1N", "activation": "-3.95% (inactive)"},
      {"compound": "Cc1cccc(C)c1", "activation": "6.84% (inactive)"}
    ]},
    {"tested_on": "not listed separately", "experiment": "qHTS assay for small molecule antagonists of peroxisome proliferator-activated receptor delta signaling (AID 588535; active = well fitted inhibition curve with a large enough effect in the signal ratio, with a control signal flat, not every such curve was filed as active; the % refers to the signal ratio;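 for max response: cells co-treated with a PPAR-delta agonist as stimulator during compound exposure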)", "conditions": "HEK293T PPARd-UAS-bla, beta-lactamase FRET ratio, 18 h; 460 nm channel", "summary_of_the_method": "(§1)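 GeneBLAzer PPAR-delta-UAS-bla HEK293T cells in medium with 2% charcoal/dextran FBS were preincubated 5 hrs at 37 C, then given compounds, incubated 18 hrs at 37 C, and read by CCF4 beta-lactamase fluorescence; IC50 from Hill fits.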", "units": {"max response": "%"}, "values": [
      {"compound": "CC(C1CC1)C(O)(Cn1cncn1)c1ccc(Cl)cc1", "note": "(stereo not given)", "max response": 49.1},
      {"compound": "CC(C)[C@H](C(=O)O[C@H](C#N)c1cccc(Oc2ccccc2)c1)c1ccc(Cl)cc1", "max response": 2},
      {"compound": "CC(C)C(C(=O)OC(C#N)c1cccc(Oc2ccccc2)c1)c1ccc(Cl)cc1", "note": "(stereo not given)", "max response": -0.258}
    ]},
    {"biological_target": "Peroxisome proliferator-activated receptor delta (Homo sapiens) (UniProt Q03181)", "experiment": "qHTS assay for small molecule antagonists of peroxisome proliferator-activated receptor delta signaling (AID 588535);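 for max response: cells co-treated with a PPAR-delta agonist as stimulator during compound exposure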", "conditions": "HEK293T PPARd-UAS-bla, beta-lactamase FRET ratio, 18 h; series mostly up to 76.7 µM; activity change, negative = inhibition: at the top concentration", "summary_of_the_method": "as §1", "values": [
      {"compound": "CC(C1CC1)C(O)(Cn1cncn1)c1ccc(Cl)cc1", "note": "(stereo not given)", "activity change, negative = inhibition": "9.97% (inactive)"},
      {"compound": "CC(C)[C@H](C(=O)O[C@H](C#N)c1cccc(Oc2ccccc2)c1)c1ccc(Cl)cc1", "activity change, negative = inhibition": "-6.92% (inactive)"},
      {"compound": "CC(C)C(C(=O)OC(C#N)c1cccc(Oc2ccccc2)c1)c1ccc(Cl)cc1", "note": "(stereo not given)", "activity change, negative = inhibition": "-14.6% (inactive)"}
    ]},
    {"biological_target": "Peroxisome proliferator-activated receptor gamma (Homo sapiens) (UniProt P37231)", "sequence (P37231 whole entry, looked up)": "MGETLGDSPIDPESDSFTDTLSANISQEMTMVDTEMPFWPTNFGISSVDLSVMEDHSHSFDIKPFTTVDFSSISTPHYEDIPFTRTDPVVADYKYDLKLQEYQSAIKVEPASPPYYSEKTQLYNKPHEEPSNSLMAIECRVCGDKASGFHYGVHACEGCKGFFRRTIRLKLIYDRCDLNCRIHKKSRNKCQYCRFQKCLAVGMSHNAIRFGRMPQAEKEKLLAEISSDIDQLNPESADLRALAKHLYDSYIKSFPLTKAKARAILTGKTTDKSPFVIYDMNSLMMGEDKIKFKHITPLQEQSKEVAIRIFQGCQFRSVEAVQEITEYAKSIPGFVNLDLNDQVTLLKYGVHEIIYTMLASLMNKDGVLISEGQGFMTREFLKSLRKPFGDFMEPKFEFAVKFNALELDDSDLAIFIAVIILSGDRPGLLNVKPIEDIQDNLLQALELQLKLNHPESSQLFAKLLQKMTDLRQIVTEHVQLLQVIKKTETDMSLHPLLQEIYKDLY", "experiment": "qHTS assay for small molecule agonists of peroxisome proliferator-activated receptor gamma signaling (AID 588536; active = well fitted curve in the direction sought with a large enough effect in the signal ratio, with a control signal flat, not every such curve was filed as active; the % refers to the signal ratio;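 note: 0% = DMSO basal wells and 100% = rosiglitazone at 2 µM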)", "conditions": "HEK293 PPARg-UAS-bla, beta-lactamase ratio, 16 h; series mostly up to 76.7 µM; activation: at the top concentration", "summary_of_the_method": "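GeneBLAzer PPAR-gamma-UAS-bla HEK293 cells in 1% charcoal/dextran-treated FBS medium were treated 16 h at 37 C with compounds. Beta-lactamase activity was read by CCF4 ratio (460/530 nm). Response was normalized to 2 uM rosiglitazone (100%) and DMSO, then Hill-fitted for EC50 and efficacy.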", "values": [
      {"compound": "CC(C)NC(=O)N1CC(=O)N(c2cc(Cl)cc(Cl)c2)C1=O", "activation": "-2.42% (inactive)"},
      {"compound": "CC(C)[C@H](C(=O)O[C@H](C#N)c1cccc(Oc2ccccc2)c1)c1ccc(Cl)cc1", "activation": "-0.0762% (inactive)"},
      {"compound": "CC(C)C(C(=O)OC(C#N)c1cccc(Oc2ccccc2)c1)c1ccc(Cl)cc1", "note": "(stereo not given)", "activation": "-8.53% (inactive)"}
    ]},
    {"biological_target": "Peroxisome proliferator-activated receptor gamma (Homo sapiens) (UniProt P37231)", "experiment": "qHTS assay for small molecule antagonists of peroxisome proliferator-activated receptor gamma signaling (AID 588537; active = well fitted inhibition curve with a large enough effect in the signal ratio, with a control signal flat, not every such curve was filed as active; the % refers to the signal ratio; note: potency is the fitted concentration of half-maximal effect;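 for activity, negative = inhibition: reporter cells co-stimulated with 50 nM rosiglitazone agonist during compound treatment; % of control where 0% means no effect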)", "conditions": "HEK293 PPARg-UAS-bla, beta-lactamase ratio, antagonist mode; series mostly up to 76.8 µM; activity, negative = inhibition: at the top concentration", "summary_of_the_method": "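PPAR-gamma-UAS-bla HEK293 cells (3000/well, 1% charcoal/dextran-stripped FBS) were preincubated 6-6.5 h at 37 C, given titrated compounds, then stimulated with 50 nM rosiglitazone for 16 h. Beta-lactamase activity was read with CCF4 dye; IC50 came from Hill fits.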", "values": [
      {"compound": "CC(C)NC(=O)N1CC(=O)N(c2cc(Cl)cc(Cl)c2)C1=O", "Potency": "44.7 µM (active)"},
      {"compound": "CC(C)[C@H](C(=O)O[C@H](C#N)c1cccc(Oc2ccccc2)c1)c1ccc(Cl)cc1", "activity, negative = inhibition": "0.476% (inactive)"},
      {"compound": "CCOCn1c(-c2ccc(Cl)cc2)c(C#N)c(Br)c1C(F)(F)F", "Potency": "39.8 µM (active)"},
      {"compound": "CC(C)C(C(=O)OC(C#N)c1cccc(Oc2ccccc2)c1)c1ccc(Cl)cc1", "note": "(stereo not given)", "activity, negative = inhibition": "-0.128% (inactive)"}
    ]},
    {"biological_target": "Vitamin D3 receptor (Homo sapiens) (UniProt P11473)", "sequence (P11473 whole entry, looked up)": "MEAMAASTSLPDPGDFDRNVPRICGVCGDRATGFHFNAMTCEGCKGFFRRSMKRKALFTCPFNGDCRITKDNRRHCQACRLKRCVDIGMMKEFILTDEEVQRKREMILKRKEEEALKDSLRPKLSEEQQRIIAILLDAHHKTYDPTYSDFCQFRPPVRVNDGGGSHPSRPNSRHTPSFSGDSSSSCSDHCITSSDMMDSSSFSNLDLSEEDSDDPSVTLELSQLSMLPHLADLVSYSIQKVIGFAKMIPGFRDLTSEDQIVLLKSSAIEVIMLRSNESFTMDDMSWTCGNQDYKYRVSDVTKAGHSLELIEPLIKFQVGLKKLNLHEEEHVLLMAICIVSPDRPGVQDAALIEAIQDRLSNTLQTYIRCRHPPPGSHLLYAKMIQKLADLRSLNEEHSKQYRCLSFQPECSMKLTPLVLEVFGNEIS", "experiment": "qHTS assay for small molecule agonists of vitamin D receptor signaling (AID 588543);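 note: 0% = DMSO basal and 100% = reference agonist control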", "conditions": "HEK293T VDR-UAS-bla, beta-lactamase ratio, 16 h; series mostly up to 76.8 µM; activation: at the top concentration", "summary_of_the_method": "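GeneBLAzer VDR-UAS-bla HEK293T cells in 2% charcoal-stripped FBS medium were dosed with compound titrations for 16 h at 37 °C; CCF4 β-lactamase readout (405 nm ex, 460/530 nm em). EC50 and efficacy from Hill fits, normalized to 50 nM calcitriol (100%) and DMSO (0%).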", "values": [
      {"compound": "ClC1=C(Cl)[C@]2(Cl)[C@H]3[C@H]([C@@H]4C=C[C@H]3C4)[C@]1(Cl)C2(Cl)Cl", "activation": "-8.9% (inactive)"},
      {"compound": "CC(C1CC1)C(O)(Cn1cncn1)c1ccc(Cl)cc1", "note": "(stereo not given)", "activation": "-4.87% (inactive)"},
      {"compound": "CON=C(C(=O)OC)c1ccccc1CO/N=C(\\C)c1cccc(C(F)(F)F)c1", "activation": "-3.75% (inactive)"}
    ]},
    {"tested_on": "not listed separately", "experiment": "qHTS assay for small molecule agonists of retinoid X receptor alpha signaling (AID 588544)", "conditions": "HEK293T RXRa-UAS-bla, beta-lactamase reporter, 18 h; 530 nm emission", "units": {"max response": "%"}, "values": [
      {"compound": "CC(C1CC1)C(O)(Cn1cncn1)c1ccc(Cl)cc1", "note": "(stereo not given)", "max response": 4.53}
    ]}
  ]
}
